Compound activity as filed in PubChem.
The list is not random: actives were taken first. Their share in the collection is about 1.3%.
Mtb bLac sens = beta-lactam sensitization of Mtb H37Rv; M. tuberculosis H37Rv growth with meropenem, percent inhibition; inhibition, % at 25 µM; 0.27% of 330,000 active; AID 434955; call rule not given here;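 note: growth measured after seven days incubation then overnight dye step; 0% = bacteria only wells and 100% = bacteria with antibiotic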
CCHFV vOTU inh = CCHFV vOTU protease inhibition | inhibition, % at 11.5 µM | AID 651958 | 0.55% of 370,000 active | Pep-AMC fluorescence; in the data active = inhibition above about 30%; note: 0% = vehicle wells with enzyme and 100% = no enzyme wells
Sa RN4220 lethal = S. aureus RN4220 growth inhibition | OD600, 16 h | inhibition, % (no concentration beside the values) | 0.33% of 330,000 active | AID 1259311; in the data active = inhibition above about 85%;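 note: plate controls were untreated cells for no effect and reference antibiotic for full effect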
3CLpro inhibitor = SARS-CoV 3CLpro protease inhibition. P0C6X7. recombinant SARS-CoV 3CLpro, quenched FRET peptide cleavage. inhibition, % at 6 µM. 0.14% of 290,000 active. AID 1706; in the data active = inhibition above about 12%
Sa ugtP lethal = compounds lethal to S. aureus RN4220 ugtP deletion mutant; OD600 growth, 16 h; growth inhibition, % (concentration not given with the values); 0.54% of 330,000 active; AID 1259309; in the data active = growth inhibition above about 68%;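 note: plate controls were untreated wells for no effect and antibiotic for full effect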
MazF activator = MazEF (E. coli) toxin RNase activation; FAM/BHQ RNA-DNA oligo cleavage fluorescence, 5 h; activation, % at 20 µM; 0.32% of 350,000 active; P0AE70; in the data active = activation above about 50%
Target sequence (P0AE70 whole entry, looked up): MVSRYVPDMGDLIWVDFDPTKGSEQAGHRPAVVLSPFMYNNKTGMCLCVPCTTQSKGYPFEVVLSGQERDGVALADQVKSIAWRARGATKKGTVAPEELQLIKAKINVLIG
Active calls of the source: *; ? = inconclusive; nt = no result given.

SMILES | Mtb bLac sens | CCHFV vOTU inh | Sa RN4220 lethal | 3CLpro inhibitor | Sa ugtP lethal | MazF activator
O=C(COC(=O)c1ncc(Cl)c(Cl)c1Cl)Nc1ccccc1OC(F)F | 2.5 | 19.0 | -3.8 | -1.3 | -4.1 | 2.4
O=S(=O)(c1ccc(F)cc1)N1CCN(S(=O)(=O)c2ccc3c(c2)OCCO3)CC1 | 3.5 | 2.8 | 2.5 | nt | 3.5 | -0.2
COc1ccc(/C=C2\CCCC(C(=O)C(F)(F)F)=C2O)cc1OC | 5.3 | nt | 5.0 | -0.1 | -0.1 | nt
Cc1cc(C(C)(C)C)ccc1OCCCCN1CCCC1 | -2.0 | -13.0 | -3.0 | 7.0 | 33.3 | 7.8
Cc1cc(=O)n(-c2ccccc2Cl)[nH]1 | 1.2 | 12.6 | 1.6 | -2.5 | 1.4 | 1.1
COc1ccc(C=NNC(=O)CNS(=O)(=O)c2ccccc2)cc1 | nt | nt | 2.6 | nt | 9.6 | nt
CCOC(=O)c1sc(N2C(=O)C(O)=C(C(=O)c3ccco3)C2c2cccc([N+](=O)[O-])c2)nc1C (configuration not stated) | -13.0 | 18.9 | 3.4 | 9.8 | 29.1 | 6.9
CCOC(=O)c1c(NC(=S)Nc2ccc(Cl)cc2)sc2c1CCN(C)C2 | -11.9 | -6.6 | -2.1 | 5.6 | -1.6 | 170.9*
CCn1cc(C(=O)NCc2ccc3c(c2)OCO3)c(=O)c2cc(F)c(N3CCN(C)CC3)cc21 | -0.3 | -41.0 | -0.7 | -8.1 | 7.2 | 3.3
Cc1cc(=O)n(-c2ccc(O)cc2)[nH]1 | 28.6 | 26.6 | 18.2 | -1.3 | 82.2* | 0.6
Cc1ccc(-n2nnnc2SCc2nc3sc(C)c(C)c3c(=O)[nH]2)cc1 | -6.8 | -3.4 | 2.9 | -0.7 | -4.3 | 67.9*
CCCn1c(=O)c(C(=O)Nc2ncccc2C)c(O)c2ccccc21 | 6.8 | 0.9 | 30.3 | 4.2 | 12.0 | 11.0
Oc1c(Br)cc(Br)cc1C=NNc1ccc(Cl)nn1 | nt | nt | 21.0 | nt | 99.6* | nt
COc1ccc(-c2cc(C3CCN(c4cc(Cl)nc(N)n4)CC3)[nH]n2)cc1 | 97.0 | -5.7 | -7.0 | 2.4 | 94.9* | 3.1
O=C(Nc1ccccc1)c1ccccc1Oc1ccc(C(F)(F)F)cc1[N+](=O)[O-] | ? | 18.1 | 2.8 | -0.4 | -5.2 | 1.4
COc1ccc(OC)c(/C=C/c2nc3ccccc3[nH]c2=O)c1 | 3.7 | -3.2 | -1.8 | -1.9 | -10.4 | 240.5*
COc1ccc2nc(NC(=O)c3ccc([N+](=O)[O-])o3)sc2c1 | 100.0 | -1.5 | 48.2 | 1.8 | 100.2* | 7.2
Cn1c(N/N=C/c2cc3ccccc3nc2Cl)nc2ccccc21 | 51.8 | 18.4 | nt | -1.5 | nt | 206.8*
O=C(C[n+]1ccccc1)NN=Cc1c(F)cccc1Cl | nt | nt | 20.4 | nt | -2.9 | nt
CCCCN1CC(=O)N2[C@@H]3c4cc(Br)ccc4OC[C@@H]3[C@H](C(=O)OCC)[C@]2(C)C1=O | nt | nt | nt | nt | nt | 61.5*
O=C(C#Cc1cccc([N+](=O)[O-])c1)c1ccccc1 | 2.5 | nt | 74.6 | -0.4 | 97.5* | nt
COc1ccccc1N1C(=O)Cc2ccccc2C1=O | -3.4 | 30.3* | 4.9 | 0.6 | 9.5 | 4.3
N=c1c(S(=O)(=O)c2ccc(Cl)cc2)cc2c(=O)n3ccccc3nc2n1CCc1ccccc1 | 59.2 | 5.1 | nt | -4.6 | nt | nt
CCN(CC)C(=NS(=O)(=O)c1ccc(C)cc1)c1ccccc1 | nt | nt | 2.2 | nt | 6.5 | nt
CC(CC(=O)NC(C)(C)C)=NNC(N)=S | nt | nt | 3.1 | nt | 4.4 | nt
SMILES | Mtb bLac sens | CCHFV vOTU inh | Sa RN4220 lethal | 3CLpro inhibitor | Sa ugtP lethal | MazF activator
O=c1[nH]c2ccccc2nc1/C=C/c1ccccc1 | -0.3 | -26.9 | 5.6 | 2.6 | -17.0 | -6.2
CCCCCCSc1ccc(C2C3C(=O)N(C)C(=O)C3[C@]3(C(=O)OC)CCCCN23)cc1OC (some centres not stated) | nt | nt | -2.7 | nt | 9.9 | nt
Oc1ccccc1-c1nc(NCc2ccccc2)c2ccccc2n1 | 0.9 | -3.3 | -3.8 | 2.8 | 3.7 | 63.5*
O=C(Nc1cc(Cl)ccc1-n1cncn1)c1ccc([N+](=O)[O-])s1 | 93.6 | nt | 26.8 | 2.0 | 100.5* | 4.9
COc1ccc(N=Nc2c(C)[nH]c3ccccc23)cc1 | 79.8 | -0.5 | -2.0 | nt | 81.7* | 12.0
C[C@@]12C(=O)N(Cc3ccc(Cl)cc3)CC(=O)N1[C@H]1c3ccccc3OC[C@@H]1[C@@H]2c1ccccc1 | 72.5 | 10.9 | nt | nt | nt | -7.9
CCCCCCCCC(=O)NNC(=O)c1c(O)c2ccccc2n(CCC)c1=O | 1.0 | -2.1 | 98.1* | -0.9 | 98.0* | 2.4
COc1cc(/C=C/c2cc[n+](C)cc2)ccc1OCC(=O)Nc1ccc(Cl)c(Cl)c1 | 96.7 | 2.9 | 78.0 | -19.7 | 100.1* | -12.7
O=[N+]([O-])c1cccc2nc(-c3ccccc3)c(-c3ccccc3)nc12 | 3.3 | 2.2 | 3.2 | -2.5 | 96.9* | -20.5
COc1ccccc1CCn1cnc(-c2ccc(F)cc2)c1CC(C)C | nt | 26.5 | nt | nt | nt | nt
CC(CC(=O)Nc1ccc(Cl)cc1Cl)=NNC(=O)c1ccco1 | nt | nt | 13.3 | nt | 6.4 | nt
COC(=O)c1ccc2c(c1O)C(=O)c1ccccc1C2=O | 100.1 | 6.6 | 96.9* | -1.5 | 97.1* | 5.0
O=C(NCCN1CCOCC1)c1ccc2c(c1)N(Cc1ccc(F)cc1)C(=O)CS2 | 0.0 | 2.1 | 6.7 | 10.3 | -12.8 | -7.7
Cc1cc(C)cc(OCC(=O)NCC2CCCO2)c1 (configuration not stated) | -1.1 | 6.7 | -2.7 | 4.7 | 1.7 | -5.5
O=C(NN=Cc1cc(Br)ccc1O)c1ccc(S(=O)(=O)N2CCCCC2)cc1 | nt | nt | 7.8 | nt | 7.8 | nt
Cn1cc(C=C(C#N)C#N)c2ccccc21 | -4.5 | -3.8 | 2.6 | -1.5 | 9.1 | 154.2*
O=C(NN=Cc1ccc([N+](=O)[O-])s1)c1cccc(Br)c1 | nt | nt | 6.8 | nt | 2.2 | nt
CCC(NC(=O)c1ccccc1NC(=O)C(C)(C)C)C(=O)N1CC(C)OC(C)C1 (configuration not stated) | 1.7 | 16.7 | 5.3 | nt | 12.2 | 52.1*
O=C1C=CC(=O)C2C1C1(Cl)C(Cl)=C(Cl)C2(Cl)C1(Cl)Cl (configuration not stated) | nt | 13.6 | 88.3* | nt | 97.3* | 1.9
COc1cccc(Nc2c(Nc3cccc(OC)c3)c(=O)c2=O)c1 | 2.3 | 6.3 | 0.1 | 0.9 | -0.3 | -6.5
CC(C)c1ccc2c(c1)C1(NN=C(c3ccccc3)S1)C(=O)N2 (configuration not stated) | 0.1 | 2.9 | 93.5* | 1.1 | 97.9* | -3.3
Nc1nnnn1N=Cc1ccccc1OCc1ccc(Cl)cc1Cl | nt | nt | 6.2 | nt | -27.5 | nt
O=C(COc1ccc(Cl)cc1Cl)NNC(=S)NC(=O)c1ccco1 | 61.2 | -6.4 | 92.7* | -0.2 | 90.1* | 4.0
N#C/C(=C\c1ccccn1)c1nc2ccccc2s1 | 18.5 | -9.5 | 27.6 | 2.2 | 39.6 | 66.7*
CCCCN1CC(=O)N2[C@H]3c4cc(C)ccc4OC[C@@H]3[C@H](c3ccccc3)[C@]2(C)C1=O | -0.4 | 4.2 | nt | nt | nt | 87.0*
CCOC(=O)c1c(C(F)(F)F)cc(-c2ccc(F)cc2)nc1C | -0.9 | 15.2 | 0.6 | 1.6 | 94.0* | 2.7
O=c1[nH]c(-c2ccccn2)nc2sc(-c3ccccc3)cc12 | nt | -17.0 | 99.6* | -2.4 | 99.8* | 8.5
O=[N+]([O-])c1cc(Br)c(Nc2ccccc2)c([N+](=O)[O-])c1 | 100.0 | 7.1 | 28.4 | -1.6 | 4.0 | 1.0
NC(=O)c1ccc(NC(=O)COC(=O)C=Cc2cccs2)cc1 | nt | nt | 4.7 | nt | 0.8 | nt
CCC(=O)NC(=S)NNC(=O)c1ccc(OC)cc1 | 3.8 | -1.8 | 11.2 | 5.0 | -3.7 | 5.2
